From PubChem BioAssay AID624330 (Southern Research Specialized Biocontainment Screening …, 2012)
Hit rate of the full screen: of about 340,000 compounds, about 2,100 (0.62%) were called active.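 Rule for the calls: active = first-screen hits whose inhibition reached a set limit at any dose in the follow-up dose series; inconclusive = inhibition above the set first-screen limit but never retested; inactive = the rest.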 Only a sample is shown. Potency and affinity values are given separately.

Each compound was assayed against Rac GTPase-activating protein 1 (Homo sapiens) (UniProt Q9H0H5) (assay: blockers of MgcRacGAP-driven Rac1 GTP hydrolysis – biochemical, ADP Hunter fluorescence, primary and confirmatory, confirmation (AID 624330;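 note: fluorescence reports GDP produced by GAP-driven GTP hydrolysis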)). Conditions: MgcRacGAP-stimulated Rac1 GTP hydrolysis, at 30 µM, hits give high values, GST-tagged Rac1 F28L mutant substrate.
Chain of Rac GTPase-activating protein 1 (Homo sapiens) (Q9H0H5 whole entry, looked up): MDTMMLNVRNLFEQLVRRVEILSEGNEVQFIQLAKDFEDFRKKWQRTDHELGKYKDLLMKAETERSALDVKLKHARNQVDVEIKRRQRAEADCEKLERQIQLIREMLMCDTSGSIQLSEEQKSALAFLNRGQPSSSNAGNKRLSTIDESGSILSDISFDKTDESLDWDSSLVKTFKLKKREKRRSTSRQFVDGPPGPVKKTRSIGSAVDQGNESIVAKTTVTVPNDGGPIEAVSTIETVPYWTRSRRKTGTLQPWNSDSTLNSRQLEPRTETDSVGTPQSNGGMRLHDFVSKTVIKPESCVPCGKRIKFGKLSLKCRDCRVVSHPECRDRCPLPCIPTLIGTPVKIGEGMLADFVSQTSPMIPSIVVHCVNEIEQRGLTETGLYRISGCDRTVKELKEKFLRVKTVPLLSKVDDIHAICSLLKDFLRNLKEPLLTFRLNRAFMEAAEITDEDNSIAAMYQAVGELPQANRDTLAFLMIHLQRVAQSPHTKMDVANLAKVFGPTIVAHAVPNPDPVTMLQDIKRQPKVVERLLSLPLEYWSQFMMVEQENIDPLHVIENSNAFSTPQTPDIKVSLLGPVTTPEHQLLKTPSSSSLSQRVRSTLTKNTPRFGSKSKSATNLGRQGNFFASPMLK

inhibition, inactive:
O=C(CNC(=O)c1ccc(Br)o1)Nc1ccc(F)c(S(=O)(=O)N2CCOCC2)c1 5.58%
Clc1ccc(C=NN2CCCCCC2)cc1 -2.87%
Clc1ccc(/C=N/N2CCCCC2)cc1 7.04%
CCOc1ccc(NC(=O)C(C)Oc2ccccc2C(=O)Nc2ccc(C)c(Cl)c2)cc1 (configuration not stated) 5.67%
CC1(NC(=O)NCc2ccccc2)CCS(=O)(=O)C1 (configuration not stated) 10.2%
O=C(c1cccc(Cl)c1)N1CCC(c2nc3ccccc3[nH]2)CC1 9.71%
O=NC1=C(c2c(O)[nH]c3ccccc23)CCCC1 5.2%
O=C1C(c2c(O)[nH]c3ccccc23)=Nc2ccccc21 8.12%
Cc1ccc(NC(=O)COc2nc(C)cs2)cc1 4.7%
CC(=O)C[C@H](O)CC(=O)[C@H]1OC(=O)CC/C=C\Cc2ccccc21 5.25%
COc1cc(CNCc2ccc(C)cc2)cc(OC)c1OC 22.2%
COc1cc(CNCc2ccc(OC)c(OC)c2OC)cc(OC)c1 15.6%
COc1cc(CNCc2cccc3ccccc23)cc(OC)c1 25.2%
COc1ccc(CNCc2ccccc2C(F)(F)F)cc1 29.7%
CCCCn1c(N)c(N(CC(C)C)C(=O)c2cccc(S(=O)(=O)N(C)c3ccccc3)c2)c(=O)[nH]c1=O 5.29%
CCOC(=O)CC(NC(=O)c1ccccc1)c1ccc(OC)cc1 (configuration not stated) 3.97%
COCCNC(=O)c1cccc(OC2CCN(Cc3ccccc3OCCO)CC2)c1 11.3%
O=C(NC(=S)N1CCCCCC1)c1ccccc1 2.51%
COc1cc2oc(-c3ccc(O)cc3)cc(=O)c2c(O)c1OC 18.1%
COc1c(O)cc2oc(-c3ccc(O)cc3)cc(=O)c2c1O 10.2%
CS(=O)(=O)N(Cc1ccco1)CC(O)Cn1cc(C=O)c2ccccc21 (configuration not stated) 8.31%
CCN(CC(=O)Nc1cc(C)c(Cl)cc1OC)CC(=O)NC1CCS(=O)(=O)C1 (configuration not stated) 8.4%
COc1ccc(Cl)cc1NC(=O)CN(C)C1CCS(=O)(=O)C1 (configuration not stated) 6.99%
COCCNC(=O)CSc1ncnc2sc(-c3ccccc3)cc12 6.39%
COCCn1c(=NC(=O)c2ccc(S(=O)(=O)N3CCOCC3)cc2)sc2cc(S(N)(=O)=O)ccc21 8.39%
FC(F)(F)c1cnc2c(-c3ccc(Cl)cc3Cl)noc2c1 10.7%
CO/N=C/C(C(C)=O)C(=O)Nc1ccc(Cl)cc1Cl (configuration not stated) 1.68%
CC(=O)c1cccc(NC(=O)Nc2c(C)nn(C)c2C)c1 6.89%
Nc1nc(-c2ccccc2)c(-c2ccccc2)s1 10.3%
Cc1ccc(-c2nc(N)sc2-c2ccccc2)cc1C 8.82%
O=S(=O)(NCCCN1CCOCC1)c1ccc(Cl)s1 1.35%
O=C(Nc1ccccc1O)c1ccc(C(=O)c2ccccc2)o1 3.33%
C/C(=C\C(=O)c1cccnc1)Nc1ccc(C(=O)O)cc1 -0.69%
COc1ccc(NC(=O)c2ccc(C(=O)c3ccccc3)o2)cc1 1.49%
CC(=O)Nc1ccc(N/C(C)=C/C(=O)c2cccnc2)cc1 -2.43%
C/C(=C\C(=O)c1ccccc1)Nc1ccc(Cl)c(Br)c1 6.98%
COc1ccc(N/C(C)=C/C(=O)c2ccccc2)cc1 10.4%
CCN(CC(=O)NCc1ccc(Cl)cc1)C(=O)Cc1ccc(OC)cc1 5.69%
Cc1cc(C(=O)Nc2ccccc2[N+](=O)[O-])cs1 0.21%
CCOc1ccc(NC(=O)CN(C)C(=O)c2ccc(N3CCCCCC3)c([N+](=O)[O-])c2)cc1OCC 3.24%
CCOC(=O)c1cnc2ccc(Cl)cc2c1NCCN(C)C 14.5%
CCN(CC)CCCNc1ncnc2ccccc12 8.44%
CN(C)CCNc1ccc(-c2nn(C)c(=O)c3ccccc23)cc1[N+](=O)[O-] 3.29%
CCOC(=O)c1ccc2ncc(C(=O)OCC)c(NCCN(C)C)c2c1 -0.66%
CCN(CC)CCCNC(=O)c1cc(-c2ccc(O)cc2)on1 25.9%
Cc1cc(NCCO)c2cc(O)ccc2n1 15%
COC(=O)c1ccccc1NC(=O)c1sc(Cl)nc1C 6.47%
O=C1C=CC(=O)C(CNc2ccc(C(=O)OCc3ccccc3)cc2)=C1 19.7%
Fc1ccc(-c2nnc(N3CCOCC3)c3ccccc23)cc1F 10.8%
COC(=O)C(Cc1ccccc1)NC(=O)CNS(=O)(=O)c1ccc(Br)cc1 (configuration not stated) -0.24%
Cc1cc(OCCCCOc2ccc(S(N)(=O)=O)c(C)c2)ccc1S(N)(=O)=O 6.93%
CCCCOc1cccc(C(=O)O)c1 4%
CC[N+](CC)(CC)CCOc1ccc(/C=C/c2ccccc2)cc1 9.54%
CCOc1ccc2c(c1)C(=O)c1cc(OCC(=O)O)ccc1-2 13.8%
O=C(c1ccc(Cl)c(S(=O)(=O)N2CCCCCC2)c1)N1CCCC(C(F)(F)F)C1 (configuration not stated) 1.91%
COc1cccc(C(=O)NC2CCCc3ccccc32)c1 (configuration not stated) 11.4%
Oc1nc(Nc2ccc(F)cc2)sc1/C=C1\C=Nc2ccccc21 10.4%
O=c1[nH]c(=S)[nH]c(O)c1/C=C1\C=Nc2ccccc21 -1.08%
Cn1c(O)c(/C=C2\C=Nc3ccccc32)sc1=Nc1ccc(C(=O)O)cc1 7.27%
CSc1nsc2nc(=O)c(/C=C3\C=Nc4ccccc43)c(N)n12 1.86%
CC(=O)c1ccc(-n2c(CCC(=O)O)ccc2-c2ccc(Br)cc2)cc1 11.4%
CCCN(CC(=O)Nc1cccc(Br)c1)CC(=O)Nc1ccc(F)c(F)c1F 8.26%
CCc1ccccc1S(=O)(=O)Cc1ccc(C(=O)NCc2cccs2)o1 1.89%
O=C(CN(CC1CCCO1)C(=O)Cn1nnc(-c2ccc(F)cc2)n1)NC1CCCCC1 (configuration not stated) 3.03%
Cc1cccc(C(C)Nc2ccc([N+](=O)[O-])cn2)c1 (configuration not stated) 1.95%
COC(=O)c1ccc(/C=C/C(=O)c2ccc(OC)cc2)cc1 4.33%
COc1ccc(/C=C/C(=O)c2ccc(O)cc2)cc1 4.28%
CCn1cc(C(=O)N2CCN(c3ccc(OC)cc3)CC2)c2cc(OC)c(OC)cc2c1=O 18.7%
CC(C)c1nnc(NC(=O)c2cccc(-n3cnnn3)c2)s1 10.5%
Cc1ccc(C2=NN=C(NC(=O)CSc3nnc4c5ccccc5n(C)c4n3)SC2)cc1 28.8%
Cc1cc(C)nc(SCC(=O)NC2=NN=C(c3ccc(Br)cc3)CS2)n1 27.2%
COc1ccc2nc(/C(C#N)=C\c3ccc(Oc4ccc([N+](=O)[O-])cn4)cc3)[nH]c2c1 5.92%
Cc1cccc(N2C(=O)Cc3ccccc3C2=O)c1 8.26%
Cc1ccc(C(c2nnnn2C2CCCC2)N2CCN(c3nc4ccccc4s3)CC2)cc1 (configuration not stated) 4.8%
Cc1ccc(OCC(=O)N/N=C\c2cccn2C)c([N+](=O)[O-])c1 1.92%
COc1ccc2nc3cc(Cl)ccc3c(Nc3cc(C(C)C)c(O)cc3C)c2c1 7.74%
COc1ccc(N2CCN(Cc3nc4cc(Cl)ccc4c(=O)[nH]3)CC2)cc1 15.2%
CCOc1ccc(N2C(=O)CC(Cc3cc(C)cc(C)c3)C2=O)cc1 (configuration not stated) 7.28%
Cc1ccc(N=C(N)N=C(N)N)cc1 16.3%
Cc1ccc(N=Nc2ccc(O)cc2)c(Br)c1 14.6%
CC(=O)C1C(c2cccc(F)c2)c2c(n[nH]c2C)CC1(C)O (configuration not stated) 9.67%
CCC(=O)N1N=C(c2cccc(NS(C)(=O)=O)c2)CC1c1cccs1 (configuration not stated) 11.9%
COc1cc(NCc2ccccc2)c2ncn(Cc3ccccc3)c2c1 6.64%
CCn1cc(C(=O)Nc2ccc(NC(=O)c3ccco3)cc2)c(=O)c2ccc(C)nc21 0.62%
Cc1cc(C(=O)CN2C(=O)NC3(CCCCC3)C2=O)c(C)n1Cc1ccc2c(c1)OCO2 0.78%
Cc1[nH]n(-c2cccc([N+](=O)[O-])c2)c(=O)c1-c1ccccc1 8.04%
S=c1[nH]cc(-c2ccccc2)n1-c1cccc(Cl)c1 6.88%
Nc1c(-c2ccccc2)cnn1-c1cccc([N+](=O)[O-])c1 5.5%
COc1c[nH]n(-c2ccccc2)c(=O)c1=O 5.24%
Nc1c(-c2cccc(Cl)c2)cnn1-c1ccccc1 20.3%
O=c1c(N=Nc2ccccc2)c[nH]n1-c1ccccc1 -5.5%
COC(=O)c1ccsc1NC(=O)c1ccco1 6.38%
COc1cc(C(=O)COC(=O)c2ccncc2)cc(OC)c1OC 4.46%
Cc1cc(C(=O)C(=O)N(C)C)c(C)n1-c1ccc(Cl)c(Cl)c1 14.3%
CC1CN(C(=O)c2ccc(NS(=O)(=O)c3cccc(Cl)c3)cc2)CC(C)O1 (configuration not stated) 5.38%
NS(=O)(=O)c1ccc(N=Cc2c(O)n(-c3nccs3)c(=O)c3ccccc23)cc1 1.11%
Cc1ccc(NC(=O)N/C=C/c2ccco2)c(C)c1 7.78%
